A selection: hits, their analogues and other compounds. The true share with any hit is near 3.5%.
FBW7 act: activators of human E3 ligase FBW7; Q969H0; AlphaScreen FBW7–phospho-cyclin E peptide binding, activator screen; normalized activity (activation), % at 26.1 µM; 650,000 compounds, 0.13% hits; AID 1259310; in the data active = normalized activity above about 1.9%;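 also: purified mutant Fbw7 with reduced substrate affinity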
Target sequence (Q969H0 whole entry, looked up): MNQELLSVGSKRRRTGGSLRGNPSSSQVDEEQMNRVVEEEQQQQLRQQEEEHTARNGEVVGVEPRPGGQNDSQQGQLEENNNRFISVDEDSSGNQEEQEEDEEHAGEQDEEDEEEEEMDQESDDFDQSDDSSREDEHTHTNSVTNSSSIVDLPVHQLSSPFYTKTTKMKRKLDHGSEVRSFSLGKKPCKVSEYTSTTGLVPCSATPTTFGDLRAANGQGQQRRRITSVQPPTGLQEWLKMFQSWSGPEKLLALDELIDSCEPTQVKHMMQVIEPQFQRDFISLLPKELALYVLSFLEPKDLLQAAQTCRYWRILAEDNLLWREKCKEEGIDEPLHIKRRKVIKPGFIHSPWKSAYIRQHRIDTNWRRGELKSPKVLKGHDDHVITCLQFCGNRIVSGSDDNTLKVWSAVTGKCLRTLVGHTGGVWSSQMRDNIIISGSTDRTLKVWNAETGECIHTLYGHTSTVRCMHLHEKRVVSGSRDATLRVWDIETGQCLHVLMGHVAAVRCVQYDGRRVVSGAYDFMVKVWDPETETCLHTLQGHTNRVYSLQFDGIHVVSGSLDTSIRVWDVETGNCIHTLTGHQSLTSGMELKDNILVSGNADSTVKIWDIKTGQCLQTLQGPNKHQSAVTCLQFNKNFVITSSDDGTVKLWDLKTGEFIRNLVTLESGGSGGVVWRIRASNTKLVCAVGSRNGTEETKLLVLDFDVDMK
MITF inh: inhibitors of human MITF. AlphaScreen MITF homodimerization, bead proximity signal. inhibition, % at 2.6 µM. 650,000 compounds, 0.91% hits. AID 1259374; in the data active = inhibition above about 50%;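 also: 0% = vehicle wells with protein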
TEAD-YAP block: TEAD-YAP interaction inhibition; inhibition, % at 9.12 µM; 640,000 compounds, 1.4% hits; AID 1259422; HEK-TIYL cells, TEAD-Gal4/YAP UAS-luciferase luminescence; in the data active = inhibition above about 32%;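 also: 0% = median of test compound wells and 100% = reference inhibitor wells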
GPR151 ag: activates the human receptor GPR151. 650,000 compounds, 1% hits. PathHunter beta-arrestin GPR151 cells, luminescence. AID 1508602. Q8TDV0. activation, % at 11.2 µM; in the data active = activation above about 4.9%;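 also: 0% = median of compound wells and 100% = cells with positive control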
GPR151 confirm: confirmation of human GPR151 activators. shares compounds with GPR151 ag. GPR151 PathHunter beta-arrestin cells, luminescence, 90 min; % of EA-reagent control over plate median. activation, % at 11.2 µM. 6,700 tested, under 10 active. AID 1508609;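 active = mean percent activation across replicates above the confirmation screen cutoff of 4.91%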
GPR119 counter: counter-screen for GPR151 activators: effect on human GPR119; AID 1508611; activation, % at 11.2 µM; shares compounds with GPR151 ag; 6,700 compounds, 0.3% hits; GPR119 PathHunter beta-arrestin cells, luminescence, 90 min; 0 = compound-well median, 100 = enzyme-acceptor control;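 active = mean percent activation in the counterscreen above 29.09%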;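 also: counterscreen on off-target GPR119 to flag nonselective hits from the GPR151 activator screen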
* hit, by the source's call; · = no result shown; ! = not active in a repeat.

SMILES	FBW7 act	MITF inh	TEAD-YAP block	GPR151 ag	GPR151 confirm	GPR119 counter
COc1cc(OC)c(OC)cc1CN1CCCN(C)CC1	0	37	3	0	·	·
COc1ccc(S(=O)(=O)NCC(c2ccc3c(c2)CCN3C)N2CCN(C)CC2)cc1 (centres undefined)	0	-6	8	0	·	·
Cc1cccc(N(CC(=O)N2CCCCC2)S(=O)(=O)c2ccccc2)c1C	0	8	-7	0	·	·
COc1cc(OC)cc(C(=O)N2CCN(Cc3ccc(OC)c(OC)c3)CC2)c1	0	35	3	1	·	·
O=C(CSc1n[nH]c(-c2ccncc2)n1)c1ccc(F)cc1	0	-7	3	2	·	·
CC(c1ccccc1)N1CC(C(=O)N2CCN(c3ccc(F)cc3)CC2)CC1=O (centres undefined)	0	4	2	5.2*	-1	-17
Cc1ccsc1CCNc1c(-c2ccccc2)c(=O)c1=O	0	12	9	5.2*	1	10
Cc1ccc(/C=C2/SC(=S)N(CC(=O)Nc3ccccc3O)C2=O)cc1	0	8	-3	7.3*	1	-4
COc1ccc(C2NC(=S)NC(C)=C2C(=O)Nc2ccc(Cl)cc2)cc1 (centres undefined)	0	-8	16	0	·	·
CC(=O)NCCSCc1cc2cccc3c2n(c1=O)CCC3	0	9	-11	6.3*	-1	-8
Cc1ccc(CNC(=O)c2ccc3c(c2)nc(C)n3-c2cccc(Cl)c2)cc1	0	12	0	4	·	·
COc1ccc(/C=N/NC(=O)CNC(=O)c2ccccc2Br)cc1OC	0	6	3	7.6*	0	-4
CC1CCCCC1NC(=O)C1c2ccccc2C(=O)N(C)C1c1cccs1 (centres undefined)	0	0	-9	7.5*	0	-7
C=CCNC(=O)c1nn2cccnc2c1Cl	0	-12	-14	5.3*	1	-1
CCOCC(=O)Nc1ncc([N+](=O)[O-])s1	0	0	-21	-6	·	·
Cc1n[nH]c(=S)n1/N=C/c1ccc(F)cc1	0	3	10	5.4*	-2	-15
CCN(CC)CCN(C)Cc1ccccc1C	0	9	3	5.0*	0	0
COC(=O)C(c1ccccc1)c1ccccc1	0	-2	14	-1	·	·
CC1(C)Cc2c(sc(NC(=O)c3ccc(F)cc3)c2C#N)CO1	0	5	-67	-2	·	·
CCN1CCN(Cc2c(NC(=O)c3ccco3)sc(C)c2C)CC1	0	4	16	2	·	·
CCCn1nnc(NC(=O)C(C)Oc2ccc(Cl)cc2Cl)n1 (centres undefined)	0	6	7	4.9*	0	-8
O=C(N/N=C\c1ccccc1F)c1cnccn1	0	10	-30	-1	·	·
COc1ccccc1CN[C@H]1C[C@H]2C(=O)N[C@@H](CO)C(=O)N2C1	1	11	2	5.2*	1	15
CCOC(CNC(=O)c1ccc2cc[nH]c2c1)(OCC)c1ccncc1	0	5	-6	7.3*	-1	-2
COc1cccc(NC(=O)C(CCSC)NC(=O)C2CCC(C)CC2)c1 (centres undefined)	0	-4	-7	10*	1	-2
SMILES	FBW7 act	MITF inh	TEAD-YAP block	GPR151 ag	GPR151 confirm	GPR119 counter
O=C(Nc1c(F)cccc1F)N1CCn2cccc2C1c1ccccc1 (centres undefined)	0	2	2	11*	-1	-9
CCN(CC)c1ccc(C(=O)Nc2sc3c(c2C#N)CCCCC3)cc1	0	8	-1	5.1*	0	2
CC1CN(c2ccc([N+](=O)[O-])c(NC(C)C34CC5CC(CC(C5)C3)C4)c2)CC(C)N1 (centres undefined)	0	-1	-12	1	·	·
O=C(Nc1ccc2c(c1)CN(C(=O)Cn1c(=O)oc3ccccc31)CC2)C1CCCO1 (centres undefined)	0	13	-2	6.8*	-1	-7
CC(=O)c1ccc(NC(=O)C(Cc2ccccc2)n2cccc2)cc1 (centres undefined)	0	7	5	5.2*	-1	6
Cc1ccc(NC(=O)COC(=O)CCc2ccco2)cc1C	0	-10	4	6.3*	0	4
CCN(CC(=O)Nc1ccc(OC)cc1)CC(=O)NC(C)(C)C	0	9	-2	-1	·	·
c1ccc(N2CCN(c3nnc(SCc4ccccn4)s3)CC2)cc1	0	-3	-40	5.4*	-1	-9
Cc1sc2ncnc(-n3ncc(C#N)c3N)c2c1C	0	11	-1	-1	·	·
CCN(CC(=O)NC1CCCCCC1)S(=O)(=O)c1ccc(C)cc1	0	-1	-6	5.4*	2	2
COc1ccccc1C1(NC(=O)CCn2nc(C)cc2C)CCCC1	0	-11	8	5.0*	1	-3
O=C(NC1CCSC1=O)C1CN(C(=O)c2ccc(F)c(F)c2)C1 (centres undefined)	0	-1	1	8.2*	0	-4
CC(=O)Nc1ccc(NC(=O)c2ccc3nc(-c4ccc(C(=O)NC5CC5)cc4)sc3c2)cc1	0	2	10	11*	0	3
COc1cccc(C(=O)N[C@H]2C[C@H]3C(=O)N[C@H](CO)C(=O)N3C2)c1	0	-10	-2	0	·	·
Cc1ccc(C2CC(=O)Nc3ccc4ccccc4c32)cc1 (centres undefined)	0	17	2	-1	·	·
O=C(NC1CC1)c1cnc(Nc2ccc(C(F)(F)F)cc2)s1	0	5	1	4.9*	1	-1
COc1ccc(OC)c(/C=C2\C(C)=C(C#N)c3nc(N)c(C#N)c(C)c32)c1	0	-1	-15	7.2*	0	3
CCOC(=O)N1CCC(NCCNC(=O)c2ccc(Cl)cc2)CC1	0	33	17	12*	0	4
COC(=O)c1sccc1NC(=O)c1cccc2c1SCCC2=O	0	6	10	-1	·	·
CCOC(=O)C1=C(C)N(C)C(=S)NC1c1cccc([N+](=O)[O-])c1 (centres undefined)	0	5	7	4	·	·
CC(=O)c1cccc(NC(=O)Cn2ccc([N+](=O)[O-])n2)c1	0	14	9	0	·	·
O=C1c2ccc([N+](=O)[O-])cc2C(=O)N1c1ccccc1O	0	1	5	0	·	·
C=CCNS(=O)(=O)c1cccc(C(C)=O)c1	0	14	-1	1	·	·
CCc1cccc(CC)c1NC(=O)CN(c1cc([N+](=O)[O-])ccc1OC)S(C)(=O)=O	0	18	2	-1	·	·

Screens (PubChem)
